# An excerpt weighted towards active compounds, which were near 1.9% of everything screened.
# IMPase Li inh: qHTS Assay for Identifying the Cell-Membrane Permeable IMPase Inhibitors: Potentiation with Lithium; CHO-M1 cells, IP1 TR-FRET (IP-One), carbachol + lithium; actives 0.35% (n = 210,000); Potency, µM (series often up to 59.4 µM), for the others: top-dose activity, negative = IMPase inhibition, usual class: inhibitors;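 note: IP1 builds up when IMPase is blocked and the TR-FRET signal falls; plate controls were basal vehicle for no effect and high inhibitor control for full effect; nearly all actives have a fitted effect of over 50% in size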
#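 IP1 accumulation measured by competitive TR-FRET in lysed CHO-M1 cells after 30 min compound exposure at 37C, with a small lithium addition to potentiate weak responses. Hill-equation AC50 from ratio and donor-channel data.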
# HTT ATP protect: qHTS Multiplex Assay to Identify Dual Action Probes in a Cell Model of Huntington: Cytoprotection (ATP). PC12 HTT-Q103 induced, cytoprotection, ATP luminescence, 40 h. Potency, µM (highest dose often 56.4 µM), for inactives: cytoprotection (ATP increase), usual class: activators. actives 0.14% (n = 230,000); note: % of control where 0% means no effect; nearly all actives have a fitted effect of over 45% in size
#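 Rat PC12, Q103 Htt exon1-GFP fusion, ecdysone promoter; tebufenozide inducer 100 nM final; compound titration; qHTS, 1500 cells/well; ATPlite luminescent read.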
# NPSR antagonist: qHTS Assay for Antagonists of the Neuropeptide S Receptor: cAMP Signal Transduction | Q6W5P4 | CHO-NPSR cells, cAMP TR-FRET, antagonist mode | Potency, µM (titrated, usually from 38.3 µM), for inactives: at the highest dose activity change, negative = inhibition, usual class: inhibitors | actives 1% (n = 220,000); note: % is set by controls: 0 for no effect and ±100 for the full control effect; nearly all actives have a fitted effect of over 50% in size
# Target sequence (Q6W5P4 whole entry, looked up): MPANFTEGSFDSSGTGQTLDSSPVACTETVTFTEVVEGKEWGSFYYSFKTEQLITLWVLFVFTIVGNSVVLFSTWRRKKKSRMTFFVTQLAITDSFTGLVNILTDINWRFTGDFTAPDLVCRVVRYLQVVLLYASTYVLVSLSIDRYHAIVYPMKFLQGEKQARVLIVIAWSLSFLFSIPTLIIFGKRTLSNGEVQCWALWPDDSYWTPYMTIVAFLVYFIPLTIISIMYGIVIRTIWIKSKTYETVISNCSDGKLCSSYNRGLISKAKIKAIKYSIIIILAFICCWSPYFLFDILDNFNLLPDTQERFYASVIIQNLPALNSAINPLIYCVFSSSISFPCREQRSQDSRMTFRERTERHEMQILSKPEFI
# HTT aggregate: qHTS Multiplex Assay to Identify Dual Action Probes in a Cell Model of Huntington: Aggregate Formation (GFP); PC12 HttQ103-GFP aggregates, Acumen cytometry, 40 h; Potency, µM (series often up to 46.1 µM), inactives show top-dose activity change, negative = inhibition, hits mostly inhibitors; AID 1688, 2009; actives 1.1% (n = 220,000); note: % is set by controls: 0 for no effect and ±100 for the full control effect; nearly all actives have a fitted effect of over 60% in size
#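 PC12 cells stably carrying ecdysone-inducible HTT exon 1 Q103–GFP were induced with tebufenozide (100 nM final) and treated with library compounds in titration. GFP aggregates in lysates were counted by laser scanning cytometry.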
# ERK EGF block: qHTS Assay for Inhibitors of the ERK Signaling Pathway using a Homogeneous Screening Assay; Stimulation with EGF; HEK293-V1b, EGF-stimulated phospho-ERK AlphaScreen; Potency, µM (top dose mostly 11.5 µM), without a hit: at the top dose activity change, negative = inhibition, most hits filed as inhibitors; actives 0.41% (n = 130,000); AID 1454, 2008;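 note: plate controls were stimulated vehicle wells for no effect and unstimulated vehicle basal for full effect; nearly all actives have a fitted effect of over 55% in size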
#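 Cell line HEK293 (stable V1b), low serum overnight. Pretreatment: compound 30 min, 37C. EGF 25 nM, 5 min. Detection: SureFire AlphaScreen, 5 h RT. AC50 via standard Hill equation.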
# * hit, by the source's call; ? = inconclusive; . = no result shown; [ ] = dose if it differs, or a comment. Calls come from the whole dose curve; as a rule, active = well fitted curve in the direction sought with a large enough effect; inconclusive = small, poorly fitted or top-dose-only effect, or another doubt; inactive = no such curve, though single readings can be large; an effect the other way counts as inactive or inconclusive. Potency is the fitted concentration of half-maximal effect.
SMILES,IMPase Li inh,HTT ATP protect,NPSR antagonist,HTT aggregate,ERK EGF block
Cc1ccc(-c2nn(-c3ccccc3)cc2C=C2C(=O)CC(C)(C)CC2=O)cc1,-6%[38.3 µM],9%,-5%[46.1 µM],11%,?
Cc1ccc(S(=O)(=O)Nc2cccc3ncccc23)s1,28%[38.3 µM],3%,2µM*,?,.
COc1cc2c3nnc(-c4ccccc4)c-3cn(Cc3ccccc3F)c2cc1OC,-3%,-2%[10 µM],10µM*,8%,-1%
O=C(NCc1cccnc1)/C(=C/c1ccc(-c2cccc(Cl)c2)o1)S(=O)(=O)c1ccccc1,33%[38.3 µM],-87%,5µM*,?,.
Cc1ccc(NC(=S)NCCC(c2ccccc2)c2ccccc2)c(C)c1,14%,15%[10 µM],-28%[46.1 µM],13µM*,.
CCCCCCCCOc1ccccc1C(=O)Nc1ccc(C(=O)OCC[N+](C)(CC)CC)cc1,.,-68%,.,-36%,.
NC(=O)OC[C@@H]1[C@H](NC(=O)/C(=N/OCC(=O)O)c2csc(N)n2)C(=O)N1S(=O)(=O)O,.,-9%,.,2%,.
COc1cccc(F)c1C(C[N+](=O)[O-])c1c(N)n(C)c(=O)n(C)c1=O (centres undefined),.,-44%[10 µM],6.3µM*,-22%[9.22 µM],-21%[57.5 µM]
COc1ccc(C(=O)n2cc(C(=O)c3cc(C)ccc3O)cn2)cc1OC,5%,-15%[0.074 µM],-5%,18%,2%
O=C(Nc1ccc(-c2cn3ccccc3n2)cc1)c1ccc(Cl)cc1,-14%[38.3 µM],-99%[10 µM],-5%[46.1 µM],2.8µM*,.
Cc1[nH]c2ccccc2c1/C=C/c1cc[n+](C)cc1,42%[38.3 µM],-79%,10µM*,?,.
CC(C)=CCOc1ccc(/C=C/C(=O)c2ccc(OCC=C(C)C)cc2OCC(=O)O)cc1,0%,?,.,14%,.
CSc1nc(N)nc(SCC(=O)c2ccccc2)c1C#N,18%[38.3 µM],-77%[0.074 µM],-20%[46.1 µM],-6%,.
Cc1ccc(Sc2ncnc3onc(C)c23)c(C)c1,5%,?,-31%,.,0%
CN(C)/C=C1\C(=O)ON=C1c1ccccc1,2%,?,3%,27%,3%
N#Cc1cccc(NC(=O)N2CCC3(CC2)CCN(C(=O)c2ccco2)CC3)c1,6%,?,.,.,4%
CCN1/C(=N\N)c2cccc3cccc1c23,-1%,-1%[10 µM],-3%,18%,13µM*
O=C(O)c1ccccc1-c1c2cc(Br)c(=O)c(Br)c-2oc2c(Br)c(O)c(Br)cc12,.,-23%,.,10µM*,.
COc1cc([C@H]2c3cc4c(cc3[C@@H](O[C@H]3O[C@H]5CO[C@@H](C)O[C@H]5[C@@H](O)[C@@H]3O)[C@@H]3COC(=O)[C@H]23)OCO4)cc(OC)c1O,-2%,-124%[17.1 µM],.,-8%,-5%[25.7 µM]
Cc1ccc(C(C(=O)NCC2CCCO2)N(Cc2ccccc2)C(=O)c2ccc(-c3ccccc3)[nH]2)o1 (centres undefined),6%,.,-45%,0.13µM*,7%
Cc1c(O)c2c3c(cccc3c1O)C(=O)N(c1ccccc1)C2=O,-21%,.,-29%,20µM*,1%
CCN1CCc2c(sc(NC(=O)Nc3ccc(Cl)c(Cl)c3)c2C(N)=O)C1,-8%,.,-14%,11µM*,0%
Cc1noc(C)c1-c1nccc(NCc2ccccc2)n1,23%,-1%,.,.,.
O=C(NCCC1=CCCCC1)NC12CC3CC(CC(C3)C1)C2,20%,-11%[10 µM],-54%,22µM*,10%
C=CC[C@@H]1C=C[C@H](ON=C(C)C)[C@H](CO)O1,.,-6%[10 µM],.,.,.
COCCNC(=O)c1cc(-c2cccnc2)nc2ccc(Br)cc12,11µM*,-20%[10 µM],5%[46.1 µM],4%,.
CCOC(=O)c1cc([N+](=O)[O-])c([N+](=O)[O-])cc1NC(C)=O,26%,.,10µM*,13%,-12%
O=[N+]([O-])c1cccc(C2=N[C@@H](Cc3ccccc3)CO2)c1,-6%,-18%,.,.,.
C=CCC(C)(O)c1cccc(C(F)(F)F)c1 (centres undefined),15%,-7%,.,.,-12%
